Screens as filed in PubChem BioAssay.
NPR1 activator = GC-A stimulated cGMP production enhancers – HEK293 GC-A cells, cGMP TR-FRET, EC30 ANP, primary screen; Atrial natriuretic peptide receptor 1 (Homo sapiens), P16066; 0% at EC30 ANP, 100% saturating ANP; activation, % at 10 µM; 370,000 compounds, 0.14% hits; AID 1671463, 2021; in the data active = activation above about 40%
NPR2 activator = human GC-B receptor activators, primary screen, HEK293 GC-B cells, cGMP TR-FRET, EC30 CNP; 370,000 compounds, 0.11% hits; Atrial natriuretic peptide receptor 2 (Homo sapiens), P20594; activation, % at 10 µM; 0% at EC30 CNP, 100% saturating CNP;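 active = activation at 10 µM reaching about 35% in either raw or pattern-adjusted values, limit read from the data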
PfM18AAP inh-1 = PfM18AAP inhibitors, malaria aminopeptidase, primary screen, biochemical, QFRET, recombinant enzyme; M18 aspartyl aminopeptidase (Plasmodium falciparum 3D7); H-Glu-NHMec fluorogenic cleavage; inhibition, % at 7.35 µM; 290,000 compounds, 1.2% hits;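 active = inhibition above the campaign mean inhibition over all tested compounds plus 3 SD, cut at about 28% in these data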;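 also: 0% = plate median of test compound wells and 100% = 2 mM ZnCl2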
PLC-beta3 inh = human PLC-beta3 inhibitors, primary screen, biochemical, fluorescence. 1-phosphatidylinositol 4,5-bisphosphate phosphodiesterase beta-3 (Homo sapiens), Q01970. 370,000 compounds, 0.18% hits. inhibition, % at 12.2 µM. Purified PLC-beta3, fluorogenic substrate. AID 720704, 2013; in the data active = inhibition above about 11%;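 also: 0% = median of compound wells on plate and 100% = full blocker control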
Rce1 inhib = yeast Rce1p protease inhibitors, primary screen, biochemical, fluorescence, cell-free homogeneous; CAAX prenyl protease 2 (Saccharomyces cerevisiae (strain ATCC 204508 / S288c)), Q03530; yeast membranes, quenched prenylated peptide cleavage fluorescence; calls only; 290,000 compounds, 0.27% hits;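 active = fall in fluorescence gain of 50% or more versus controls, with final raw signal at or below 3038400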;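 also: plate controls were neutral control wells for no effect and wells lacking membranes for full effect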
PLCg1 inh = PLC-gamma1 enzyme inhibitors, primary screen, biochemical, fluorescence, purified enzyme. 1-phosphatidylinositol 4,5-bisphosphate phosphodiesterase gamma-1 (Homo sapiens), P19174. fluorogenic substrate. inhibition, % at 12.2 µM. 370,000 compounds, 0.84% hits. AID 720700, 2013; in the data active = inhibition above about 9.5%
Target sequence (P19174 whole entry, looked up): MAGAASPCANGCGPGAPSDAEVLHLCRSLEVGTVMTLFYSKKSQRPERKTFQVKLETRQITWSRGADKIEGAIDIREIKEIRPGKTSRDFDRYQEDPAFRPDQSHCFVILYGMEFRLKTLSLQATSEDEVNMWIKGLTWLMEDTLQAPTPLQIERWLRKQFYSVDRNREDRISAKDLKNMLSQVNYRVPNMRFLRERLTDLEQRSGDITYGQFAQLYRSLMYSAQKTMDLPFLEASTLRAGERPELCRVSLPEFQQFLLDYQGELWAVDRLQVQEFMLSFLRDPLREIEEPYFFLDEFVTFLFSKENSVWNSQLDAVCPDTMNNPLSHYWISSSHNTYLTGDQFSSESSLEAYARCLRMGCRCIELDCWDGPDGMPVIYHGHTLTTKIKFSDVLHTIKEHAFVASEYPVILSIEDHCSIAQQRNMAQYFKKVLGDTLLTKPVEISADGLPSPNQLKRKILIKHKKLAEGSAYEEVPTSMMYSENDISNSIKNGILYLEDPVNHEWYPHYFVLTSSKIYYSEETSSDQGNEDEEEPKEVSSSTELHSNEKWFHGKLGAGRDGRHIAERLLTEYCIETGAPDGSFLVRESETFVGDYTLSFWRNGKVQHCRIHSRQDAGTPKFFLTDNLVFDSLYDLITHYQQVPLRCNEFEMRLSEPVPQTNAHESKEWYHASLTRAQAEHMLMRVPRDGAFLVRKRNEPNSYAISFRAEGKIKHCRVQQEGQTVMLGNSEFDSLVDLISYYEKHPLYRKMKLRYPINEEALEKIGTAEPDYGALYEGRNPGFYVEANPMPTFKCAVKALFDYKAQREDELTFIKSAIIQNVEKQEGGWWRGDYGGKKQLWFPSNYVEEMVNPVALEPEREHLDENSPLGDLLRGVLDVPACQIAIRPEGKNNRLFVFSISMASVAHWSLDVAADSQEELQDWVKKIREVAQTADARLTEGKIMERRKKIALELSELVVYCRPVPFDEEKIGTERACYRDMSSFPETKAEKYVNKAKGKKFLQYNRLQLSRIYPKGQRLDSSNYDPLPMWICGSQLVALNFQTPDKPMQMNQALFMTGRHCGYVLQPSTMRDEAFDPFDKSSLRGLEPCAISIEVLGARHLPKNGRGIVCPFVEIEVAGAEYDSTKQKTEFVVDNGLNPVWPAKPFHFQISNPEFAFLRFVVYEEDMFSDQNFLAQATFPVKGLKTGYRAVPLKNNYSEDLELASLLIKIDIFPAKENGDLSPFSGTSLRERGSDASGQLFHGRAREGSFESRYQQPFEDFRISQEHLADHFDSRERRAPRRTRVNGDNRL
PfM18AAP inh-2 = PfM18AAP inhibitors, malaria aminopeptidase, confirmation, biochemical, QFRET, recombinant enzyme, triplicate | shares compounds with PfM18AAP inh-1 | H-Glu-NHMec fluorogenic cleavage | inhibition, % at 7.35 µM | 2,400 compounds, 28% hits | AID 2170, 2009;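 active = mean inhibition over replicate wells above the hit cutoff set for the earlier primary screen, cut at about 29% in these data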;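 also: 0% = median of test compound wells and 100% = 2 mM ZnCl2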
CTSL1 counter = cathepsin L1 inhibitors, retest, confirmation, counter-screen for PFM18AAP inhibitor project, biochemical, QFRET, triplicate | shares compounds with PfM18AAP inh-1 | purified cathepsin L1, Z-Leu-Arg-MCA fluorescence | inhibition, % at 5.96 µM | 2,400 tested, under 10 active | AID 2178, 2009;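 active = average inhibition across replicates above the hit cutoff set in the earlier primary screen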;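 also: 0% = median of test compound wells and 100% = Z-Phe-Ala-diazomethylketone 1 µM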
The depositor's hits bear a star; i = inactive; / = no result given. An excerpt weighted towards active compounds, which were near 2.2% of everything screened.

SMILES	NPR1 activator	NPR2 activator	PfM18AAP inh-1	PLC-beta3 inh	Rce1 inhib	PLCg1 inh	PfM18AAP inh-2	CTSL1 counter
c1ccc(-c2nnc(-c3ccco3)o2)cc1	1	-3	9	-1	i	-2	/	/
COc1cccc2cc(C(=O)Nc3ccccc3C)/c(=N/O)oc12	-2	-2	49*	-16	i	-5	-21	1
CCCCN(C)C(=O)CN1C(=O)C2CCCCN2C(=O)c2ccccc21 (stereo not given)	0	-8	/	0	/	-2	/	/
Cc1ccnc(NC(=S)N2CCN(c3cccc(C(F)(F)F)c3)CC2)c1	5	1	39*	-2	/	0	-20	7
O=C(Nc1ccc(Cl)cc1Cl)Nn1cnnc1	5	2	83*	-2	i	-2	77*	-2
O=C(O)c1ccccc1NS(=O)(=O)c1cccc(C(F)(F)F)c1	4	5	3	3	i	1	/	/
Cn1c(=O)c(=O)n(C)c2cc(S(=O)(=O)N3CCN(Cc4ccc5c(c4)OCO5)CC3)ccc21	2	0	/	0	/	5	/	/
COc1ccc(NC(=O)NNC(=O)c2cc3occc3n2C)c(OC)c1	-1	4	61*	-12	i	-3	38*	2
NNC(=O)c1cc(O)c(O)c(O)c1	1	-1	65*	-1	i	-2	44*	-4
O=C(NC1CCCCN(Cc2ccc(Cl)cc2)C1=O)c1ccccc1 (stereo not given)	1	-1	/	-2	/	4	/	/
CC1CC(C)CN(CCCNS(=O)(=O)c2cc3c(cc2Br)CCN3C(=O)C2CC2)C1 (stereo not given)	0	-6	/	7	/	2	/	/
NC(=O)c1sc(=S)n(-c2ccc(Br)cc2)c1N	-2	-7	38*	-20	i	-11	-41	0
Cc1cc(C)nc(N/N=C/C2=C(N3CCOCC3)C(=C/c3ccccc3)/CC2)n1	39	4	36*	-41	i	-39	-43	7
O=S(=O)(CC1NCc2cc(F)ccc21)NC1CCCC1 (stereo not given)	1	6	/	-17	/	-8	/	/
CN1C(=O)c2cc(NC(=O)Nc3ccccc3)ccc2OC[C@H]2O[C@@H](CC(=O)N[C@H]3CCN(Cc4ccccc4)C3)CC[C@@H]21	4	6	/	5	/	5	/	/
Cc1ccc(CNC(=O)CSc2nc3ccccc3[nH]2)cc1	2	3	-1	-9	i	0	/	/
C#CCN1CC(N(C)CCOC(=O)c2ccc([N+](=O)[O-])cc2)CS1(=O)=O (stereo not given)	-3	0	/	4	/	4	/	/
CC(=O)c1c(O)cc(C)n(-c2ccc(F)cc2)c1=O	0	7	-5	-1	i	2	/	/
Oc1ccc(/C=N/Nc2ccc(Cl)nn2)cc1O	-4	-6	47*	-1	i	4	18	4
Cc1c(C(=O)NCc2n[nH]c(=S)n2-c2ccc(F)cc2)cccc1[N+](=O)[O-]	-4	0	33*	2	/	3	8	2
O=C(N1CCCC1)n1ncc(-c2ccc(-c3ccccc3)cc2)n1	5	1	/	0	/	-3	/	/
COc1c(Cl)cc(C(=O)NN)cc1Cl	-5	-2	3	-4	i	-3	/	/
CCC(NC(C)C)C(O)c1ccc(O)c(O)c1 (stereo not given)	4	2	52*	-4	i	-3	10	-4
Cc1ccc2oc(=O)c(/C=C(\O)c3cccs3)nc2c1	3	-4	37*	-15	i	-9	29*	1
O=C(CCc1ccccc1)N[C@H]1C(=O)CCC[C@]12C(=O)N(Cc1ccccc1)c1ccccc12	-9	-6	/	2	/	-1	/	/
SMILES	NPR1 activator	NPR2 activator	PfM18AAP inh-1	PLC-beta3 inh	Rce1 inhib	PLCg1 inh	PfM18AAP inh-2	CTSL1 counter
N#Cc1c(-c2cccnc2)c2c([nH]c1=S)CCCC2	3	-1	33*	-4	i	-1	51*	-7
Cc1c(C(=O)Nn2cnnc2)oc2ccccc12	1	-1	81*	2	i	3	76*	-3
N#CC1=C2SCN(c3ccccc3)CN2C(=O)CC1c1ccccc1Cl (stereo not given)	0	4	21	-7	i	-7	/	/
COc1cc(Cl)c(C)cc1NC(=S)NN	0	2	32*	-8	i	0	21	-6
CC(=O)OC12CCCN(C1)/C(=C/c1ccccc1)C2 (stereo not given)	0	-3	/	4	/	4	/	/
CN1C(=O)C[C@@](C#N)(C(=O)N2CCCC2)[C@H]1c1ccccc1	4	12	/	-1	/	0	/	/
COC(=O)C[C@H]1CC[C@@H]2[C@H](COc3ccc(NS(C)(=O)=O)cc3C(=O)N2C)O1	3	-1	/	0	/	-1	/	/
O=C(OC12CCCN(C1)/C(=C/c1cccnc1)C2)c1ccco1 (stereo not given)	3	1	/	-3	/	-2	/	/
CCOC(=O)NC1(Nc2cccc(Cl)c2)Oc2ccccc2O1	-1	3	52*	-1	/	-4	63*	1
O=C(NCc1ccccc1)[C@@H]1CCCN1C(=O)[C@H]1CCCN1C(=O)c1ccccc1C(F)(F)F	1	-3	/	0	/	1	/	/
CC(C)=CCC/C(C)=C/C[C@]12C[C@H](C(=O)O)N(C(=O)OC(C)(C)C)[C@@H]1N(C(=O)OC(C)(C)C)c1ccccc12	-4	-5	/	-5	/	-2	/	/
NC(=O)c1cc(Cc2ccccc2)sc1NC(=O)c1ccco1	8	4	35*	-112	/	-81	-21	6
Cc1cccc(NC(=O)CNC(=O)[C@@H](Cc2ccccc2)NC(=O)[C@H]2O[C@@H](n3ccc(=O)[nH]c3=O)[C@H](O)[C@@H]2O)c1C	2	8	/	5	/	4	/	/
CCOC(=O)C1CSCCS(=O)(=O)N1Cc1ccccc1F (stereo not given)	2	0	/	-1	/	2	/	/
CN(C)S(=O)(=O)c1cccc(C(=O)C2=C3SC=C(c4ccccc4)N3CC2)c1	6	5	34*	-41	i	-31	-13	-4
